Several values for one entry are separate records, joined by “and”; a condition that tells them apart may be missing. Equal entries are not always repeated. Among all 5,500 compounds or so, about 2,000 (36%) were called active. Inconclusive results (about 18%) are left out. Rule as the data show it: active = normalized growth mostly below about 0.91 (no sharp cut-off); inconclusive = no clear call, values can overlap the other calls; inactive = mostly above about 0.92. This is one part of the list.
Experiment: chemical genetic growth profiling, strain panel (AID 1159580);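 also: tested at 20 µM; growth read once vehicle control cultures reached saturation at 30 °C; 1 = growth at the plate median or of vehicle wells; lower values mean less growth of the strain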
Conditions: S. cerevisiae deletion strains, growth OD

Measured: normalized growth

O=C1C=CC2=C3c4cc(O)c(O)cc4C[C@@]3(O)COC2=C1
inactive: locus YAL021C, strain ccr4, stronger effect = lower value 0.965 | locus YAL026C, strain drs2, stronger effect = lower value 0.973 | locus YAL030W, strain snc1, stronger effect = lower value 0.979 | locus YBL061C, strain skt5, stronger effect = lower value 0.992 | locus YBR009C, strain hhf1, stronger effect = lower value 0.984 | locus YBR021W, strain FUR4, stronger effect = lower value 1.01 | locus YBR023C, strain chs3, stronger effect = lower value 0.99 | locus YBR171W, strain sec66, stronger effect = lower value 0.988 | locus YBR229C, strain ROT2, stronger effect = lower value 0.998 | locus YBR231C, strain swc5, stronger effect = lower value 0.978 | locus YBR279W, strain paf1, stronger effect = lower value 0.985 | locus YCL011C, strain gbp2, stronger effect = lower value 0.975 | locus YCL016C, strain dcc1, stronger effect = lower value 0.95 | locus YCL029C, strain bik1, stronger effect = lower value 1 | locus YCL061C, strain MRC1, stronger effect = lower value 0.98 | locus YCL069W, strain vba3, stronger effect = lower value 0.981 | locus YCR088W, strain abp1, stronger effect = lower value 0.99 | locus YDL005C, strain med2, stronger effect = lower value 0.966 | locus YDL035C, strain GPR1, stronger effect = lower value 1.03 | locus YDL040C, strain nat1, stronger effect = lower value 0.97 | locus YDL074C, strain BRE1, stronger effect = lower value 1 | locus YDL101C, strain DUN1, stronger effect = lower value 0.981 | locus YDL134C, strain PPH21, stronger effect = lower value 0.998 | locus YDL185W, strain tfp1, stronger effect = lower value 0.985 | locus YDL192W, strain arf1, stronger effect = lower value 1.01 | locus YDR001C, strain nth1, stronger effect = lower value 0.978 | locus YDR069C, strain doa4, stronger effect = lower value 0.94 | locus YDR101C, strain arx1, stronger effect = lower value 1.05 | locus YDR137W, strain rgp1, stronger effect = lower value 1.01 | locus YDR150W, strain NUM1, stronger effect = lower value 1 | locus YDR159W, strain sac3, stronger effect = lower value 0.986 | locus YDR162C, strain NBP2, stronger effect = lower value 1.03 | locus YDR195W, strain ref2 0.939 | locus YDR297W, strain sur2, stronger effect = lower value 0.981 | locus YDR318W, strain mcm21, stronger effect = lower value 0.998 | locus YDR334W, strain swr1, stronger effect = lower value 0.967 | locus YDR335W, strain msn5, stronger effect = lower value 0.969 | locus YDR388W, stronger effect = lower value 1 | locus YDR392W, strain spt3, stronger effect = lower value 0.95 | locus YDR502C, strain sam2, stronger effect = lower value 0.999 | locus YEL003W, strain gim4, stronger effect = lower value 0.989 | locus YEL037C, strain rad23, stronger effect = lower value 0.981 | locus YEL061C, strain CIN8 (second series), stronger effect = lower value 0.975 | locus YER015W, strain faa2, stronger effect = lower value 0.982 | locus YER016W, strain bim1, stronger effect = lower value 0.976 | locus YER110C, stronger effect = lower value 0.986 | locus YER111C, strain swi4, stronger effect = lower value 0.98 | locus YER155C, strain BEM2 (second series), stronger effect = lower value 0.972 | locus YER155C, strain BEM2, stronger effect = lower value 1.02 | locus YER167W, strain BCK2, stronger effect = lower value 1.01 | locus YFR010W, strain ubp6, stronger effect = lower value 0.963 | locus YGL078C, strain dbp3, stronger effect = lower value 0.967 | locus YGL086W, strain mad1, stronger effect = lower value 1.01 | locus YGL167C, strain pmr1, stronger effect = lower value 0.964 | locus YGL173C, strain kem1, stronger effect = lower value 0.977 | locus YGL227W, strain vid30, stronger effect = lower value 0.989 | locus YGL240W, strain doc1, stronger effect = lower value 0.985 | locus YGL248W, strain PDE1, stronger effect = lower value 0.981 | locus YGL253W, strain hxk2, stronger effect = lower value 0.978 | locus YGR135W, strain pre9, stronger effect = lower value 0.954 | locus YGR252W, strain gcn5, stronger effect = lower value 0.939 | locus YHR013C, strain ard1, stronger effect = lower value 0.954 | locus YHR027C, strain rpn1, stronger effect = lower value 0.972 | locus YHR030C, strain SLT2, stronger effect = lower value 1.03 | locus YHR079C, strain IRE1 (second series), stronger effect = lower value 1 | locus YHR079C, strain IRE1, stronger effect = lower value 1.02 | locus YHR094C, strain hxt1, stronger effect = lower value 0.994 | locus YHR129C, strain ARP1, stronger effect = lower value 0.997 | locus YHR142W, strain chs7, stronger effect = lower value 0.963 | locus YHR200W, strain rpn10, stronger effect = lower value 0.991 | locus YIL066C, strain RNR3, stronger effect = lower value 1.01 | locus YIL073C, strain SPO22, stronger effect = lower value 0.996 | locus YIL125W, strain kgd1, stronger effect = lower value 0.994 | locus YIR030C, strain dcg1, stronger effect = lower value 0.999 | locus YJL092W, strain hpr5, stronger effect = lower value 0.991 | locus YJL095W, strain BCK1 (second series), stronger effect = lower value 0.975 | locus YJL095W, strain BCK1, stronger effect = lower value 0.979 and 1.04 | locus YJL115W, strain asf1, stronger effect = lower value 0.975 | locus YJL129C, strain trk1, stronger effect = lower value 1 | locus YJL134W, strain LCB3, stronger effect = lower value 1.01 | locus YJL154C, strain vps35, stronger effect = lower value 0.981 | locus YJL164C, strain tpk1, stronger effect = lower value 0.962 | locus YJL166W, strain qcr8, stronger effect = lower value 0.979 | locus YJL168C, strain set2, stronger effect = lower value 0.996 | locus YJL187C, strain SWE1 (second series), stronger effect = lower value 0.96 | locus YJL187C, strain SWE1, stronger effect = lower value 0.988 | locus YJR043C, strain POL32, stronger effect = lower value 1.03

From PubChem BioAssay AID1159580 (chemical genetic matrix, 2015)
